# Measurements reported in PubChem BioAssay (Tox21).
# Several values for one entry are separate records, joined by “and”; a condition that tells them apart may be missing. Equal entries are not always repeated. Results filed as inconclusive are left out. Where a call stands in place of a potency, no number is given. Where a structure was tested more than once in an assay, its records may differ in their call. Activity calls are given as the source filed them. Unless noted, the call rests on the fitted dose curve; in most records, active means well fitted curve in the direction sought with a large enough effect in the repeat runs; inconclusive means weak or mixed curves; inactive means flat fitted curve, though single readings scatter.
# Tests used:
# [1] = qHTS assay to test for compound auto fluorescence at 535 nm (green) in HEK293 cells (AID 720680)
# [2] = qHTS assay to test for compound auto fluorescence at 460 nm (blue) in HEK293 cell free culture (AID 720681)
# How it was run: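 Blue fluorescence (Ex 405/Em 460 nm, triamterene-equivalent) was read immediately after pin transfer of compound or DMSO into medium (DMEM, 10% FBS) without cells.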
# [3] = qHTS assay to test for compound auto fluorescence at 535 nm (green) in HEK293 cell free culture (AID 720682)
# How it was run: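 DMEM + 10% FBS, cell-free; cpd or DMSO pinned in; Ex485/Em535 read; output as fluorescein-equivalent signal.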
# [4] = qHTS assay to test for compound auto fluorescence at 590 nm (red) in HEK293 cell free culture (AID 720683)
# How it was run: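 Red-channel autofluorescence of compounds in culture medium (DMEM, 10% FBS), no cells, measured at 540/590 nm. Rose Bengal sodium is the reference fluorophore for equivalence.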
# [5] = qHTS assay to test for compound auto fluorescence at 460 nm (blue) in HepG2 cell free culture (AID 720685)
# How it was run: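 Compound (23 nL) or DMSO pinned into cell-free MEM with 10% FBS; blue fluorescence read at 405/460 nm excitation/emission, expressed as auto-fluorescence equivalency to triamterene.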
# [6] = qHTS assay to test for compound auto fluorescence at 535 nm (green) in HepG2 cell free culture (AID 720686)
# [7] = qHTS assay to test for compound auto fluorescence at 460 nm (blue) in HepG2 cells (AID 720687)
# How it was run: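 Blue-channel autofluorescence (Ex/Em 405/460 nm, triamterene-equivalent) was measured after 1 hr compound exposure at 37 C, 5% CO2. Cells were HepG2, plated overnight at 37 C in MEM plus 10% FBS.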
# [8] = biological target: Glucocorticoid receptor (Homo sapiens) (UniProt P04150); experiment: qHTS assay to identify small molecule antagonists of the glucocorticoid receptor (GR) signaling pathway (AID 720692; active means well fitted inhibition curve with a large enough effect in the signal ratio in the repeat runs, not every such curve was filed as active; the % refers to the signal ratio; further: potency means the concentration at half of the fitted maximal effect)
# Sequence of Glucocorticoid receptor (Homo sapiens) (P04150 whole entry, looked up): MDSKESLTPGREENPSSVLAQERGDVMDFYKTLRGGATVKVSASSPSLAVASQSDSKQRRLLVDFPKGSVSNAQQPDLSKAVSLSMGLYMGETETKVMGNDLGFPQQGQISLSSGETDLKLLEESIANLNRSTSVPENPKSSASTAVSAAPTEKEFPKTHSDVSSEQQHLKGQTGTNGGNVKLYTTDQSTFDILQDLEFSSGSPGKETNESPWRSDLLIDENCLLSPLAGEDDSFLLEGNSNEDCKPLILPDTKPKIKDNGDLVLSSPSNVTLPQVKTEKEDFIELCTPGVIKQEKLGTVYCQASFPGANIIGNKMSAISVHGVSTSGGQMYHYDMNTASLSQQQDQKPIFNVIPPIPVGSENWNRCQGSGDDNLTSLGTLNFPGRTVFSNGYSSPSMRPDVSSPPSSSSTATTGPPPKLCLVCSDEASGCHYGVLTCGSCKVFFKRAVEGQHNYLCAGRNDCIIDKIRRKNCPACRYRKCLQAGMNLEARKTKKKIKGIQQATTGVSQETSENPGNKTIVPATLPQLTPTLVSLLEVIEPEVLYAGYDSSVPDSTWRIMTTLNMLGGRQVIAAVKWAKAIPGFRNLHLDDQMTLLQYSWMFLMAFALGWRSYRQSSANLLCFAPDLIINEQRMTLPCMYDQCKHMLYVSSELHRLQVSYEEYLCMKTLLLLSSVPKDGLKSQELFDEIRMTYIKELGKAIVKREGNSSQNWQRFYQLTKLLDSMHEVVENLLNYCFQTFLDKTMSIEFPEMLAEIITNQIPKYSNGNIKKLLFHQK
# How it was run: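 HeLa GR-bla cells; cmpd + dex 5 nM final, 18 h 37 C; LiveBLAzer B/G FRET substrate 2 h RT; fluorescence intensity read. Antagonist mode, qHTS.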
# [9] = biological target: Glucocorticoid receptor (Homo sapiens) (UniProt P04150); experiment: qHTS assay to identify small molecule agonists of the glucocorticoid receptor (GR) signaling pathway (AID 720691; active means well fitted activation curve with a large enough effect in the signal ratio in the repeat runs, not every such curve was filed as active; the % refers to the signal ratio)
# How it was run: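 Fluorescence intensity from LiveBLAzer B/G FRET substrate (2 h, room temperature) reports beta-lactamase expression driven by the glucocorticoid response element in GR-bla HeLa cells after 18 h compound exposure at 37 C.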
# [10] = qHTS assay to test for compound auto fluorescence at 590 nm (red) in HepG2 cell free culture (AID 720684)
# How it was run: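 Steps: dispense MEM/10% FBS medium, no cells; pin compound or DMSO vehicle; read red channel, Ex/Em 540/590 nm. Output given as Rose Bengal sodium equivalents.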
compound,measurement,setting,value
OCCOCCN1CCN(C(c2ccccc2)c2ccc(Cl)cc2)CC1 (stereo not given),Potency,[1],inactive
same,Potency,[2],inactive
same,Potency,[3],inactive
same,outcome,[4],inactive
same,Potency,[5],inactive
same,Potency,[6],inactive
same,Potency,[7],inactive
Nc1nc(=S)c2[nH]cnc2[nH]1,Potency,[1],inactive
same,Potency,[2],inactive
same,Potency,[3],inactive
same,outcome,[4],inactive
same,Potency,[5],inactive
same,Potency,[6],inactive
same,Potency,[8],23.9 µM (active) and 30.1 µM (active) and 43.6 µM (active)
CC(=O)CC(=O)Nc1ccc2[nH]c(=O)[nH]c2c1,Potency,[1],inactive
same,Potency,[2],inactive
same,Potency,[3],inactive
same,outcome,[4],inactive
same,Potency,[5],inactive
same,Potency,[6],inactive
NCCO,Potency,[1],inactive
same,Potency,[2],inactive
same,Potency,[3],inactive
same,outcome,[4],inactive
same,Potency,[5],inactive
same,Potency,[6],inactive
same,Potency,[7],inactive
same,Potency,[9],inactive
CCOc1ccccc1C(N)=O,Potency,[1],inactive
same,Potency,[2],inactive
same,Potency,[3],inactive
same,outcome,[4],inactive
same,Potency,[5],inactive
same,Potency,[6],inactive
same,Potency,[7],inactive
same,Potency,[9],inactive
same,Potency,[8],inactive
O=C1CC2(CCCC2)CC(=O)N1CCCCN1CCN(c2ncccn2)CC1,Potency,[2],inactive
same,Potency,[3],inactive
same,outcome,[4],inactive
same,outcome,[10],inactive
same,Potency,[5],inactive
same,Potency,[6],inactive
CC(C)(c1ccccc1)c1ccc(Nc2ccc(C(C)(C)c3ccccc3)cc2)cc1,Potency,[1],inactive
same,Potency,[2],inactive
same,Potency,[3],inactive
same,outcome,[4],inactive
same,Potency,[5],inactive
same,Potency,[6],inactive
same,Potency,[7],inactive
C=CC(=O)OCCCCCCCC,Potency,[1],inactive
same,Potency,[2],inactive
same,Potency,[3],inactive
same,outcome,[4],inactive
same,Potency,[5],inactive
same,Potency,[6],inactive
same,Potency,[7],inactive
same,Potency,[9],inactive
same,Potency,[8],inactive
N[C@@H]1CONC1=O,Potency,[1],inactive
same,Potency,[2],inactive
same,Potency,[3],inactive
same,outcome,[4],inactive
same,Potency,[5],inactive
same,Potency,[6],inactive
same,Potency,[7],inactive
same,Potency,[9],inactive
COc1ccc(CCN2CCC(Nc3nc4ccccc4n3Cc3ccc(F)cc3)CC2)cc1,Potency,[1],inactive
same,Potency,[2],inactive
same,Potency,[3],inactive
same,outcome,[4],inactive
same,Potency,[5],inactive
same,Potency,[6],inactive
same,Potency,[7],inactive
CC1=CC(=O)c2ccccc2C1=O,Potency,[1],inactive
same,Potency,[2],inactive
same,Potency,[3],inactive
same,outcome,[4],inactive
same,Potency,[5],inactive
same,Potency,[6],inactive
same,Potency,[7],inactive
same,Potency,[9],inactive
O=C1NCC2(CCN(CCc3ccccc3)CC2)O1,Potency,[1],inactive
same,Potency,[2],inactive
same,Potency,[3],inactive
same,outcome,[4],inactive
same,Potency,[5],inactive
same,Potency,[6],inactive
same,Potency,[7],inactive
same,Potency,[9],inactive
same,Potency,[8],inactive
CC(=O)OCCOCCOCCOC(C)=O,Potency,[1],inactive
same,Potency,[2],inactive
same,Potency,[3],inactive
same,outcome,[4],inactive
same,Potency,[5],inactive
same,Potency,[6],inactive
CC(C)(C)NC(=O)[C@@H]1CN(Cc2cccnc2)CCN1C[C@@H](O)C[C@@H](Cc1ccccc1)C(=O)N[C@H]1c2ccccc2C[C@H]1O,Potency,[1],inactive
same,Potency,[2],inactive
same,Potency,[3],inactive
same,outcome,[4],inactive
same,Potency,[5],inactive
same,Potency,[6],inactive
same,Potency,[7],inactive
same,Potency,[9],inactive
same,Potency,[8],inactive
Nc1cc(S(=O)(=O)O)cc2cc(S(=O)(=O)O)cc(O)c12,Potency,[1],inactive
same,Potency,[3],inactive
same,outcome,[4],inactive
same,outcome,[10],inactive
same,Potency,[5],inactive
same,Potency,[6],inactive
same,Potency,[7],inactive
same,Potency,[9],inactive
same,Potency,[8],inactive
O=Nc1ccc(Nc2ccccc2)cc1,Potency,[1],inactive
same,Potency,[2],inactive
same,Potency,[3],inactive
same,outcome,[4],inactive
same,Potency,[5],inactive
same,Potency,[6],inactive
Clc1ccc2c(c1)C(N1CCNCC1)=Nc1ccccc1O2,Potency,[1],inactive
same,Potency,[2],inactive
same,Potency,[3],inactive
same,outcome,[4],inactive
same,Potency,[5],inactive
same,Potency,[6],inactive
same,Potency,[7],inactive
same,Potency,[9],inactive
same,Potency,[8],19 µM (active) and inactive
NCCCCCC(=O)O,"fluorescence, % of fluorescein",[1],-0.0215% [at 18.6 µM] (inactive)
same,"fluorescence, % of fluorescent control",[2],0.0269% [at 18.6 µM] (inactive)
same,activity change,[3],"0.0558% [at 18.6 µM, stronger effect = higher value] (inactive)"
same,"fluorescence, % of fluorescent control",[4],-0.0259% [at 18.6 µM] (inactive)
same,"fluorescence, % of fluorescent control",[5],0.0102% [at 18.6 µM] (inactive)
same,"fluorescence, % of fluorescein control",[6],-0.0066% [at 18.6 µM] (inactive)
same,"fluorescence, % of fluorescent control",[7],-0.0854% [at 18.6 µM] (inactive)
same,Potency,[9],inactive
CCC(=O)/C=C/C1C(C)=CCCC1(C)C (stereo not given),Potency,[1],inactive
same,Potency,[2],inactive
same,Potency,[3],inactive
same,outcome,[4],inactive
same,Potency,[5],inactive
same,Potency,[6],inactive
same,Potency,[9],inactive
same,Potency,[8],inactive
O=C(O)c1cc(Cl)cc(Cl)c1,Potency,[1],inactive
same,Potency,[2],inactive
same,Potency,[3],inactive
same,outcome,[4],inactive
same,Potency,[5],inactive
same,Potency,[6],inactive
same,Potency,[7],inactive
same,Potency,[9],inactive
OCC(CO)N[C@H]1C[C@](O)(CO)[C@@H](O)[C@H](O)[C@H]1O,Potency,[1],inactive
same,Potency,[2],inactive
same,Potency,[3],inactive
same,outcome,[4],inactive
same,Potency,[5],inactive
same,Potency,[6],inactive
same,Potency,[9],inactive
same,Potency,[8],inactive
CC1=C(C=O)C(C)(C)CC=C1,Potency,[1],inactive
same,Potency,[2],inactive
same,Potency,[3],inactive
same,outcome,[4],inactive
same,Potency,[5],inactive
same,Potency,[6],inactive
same,Potency,[7],inactive
same,Potency,[9],inactive
same,Potency,[8],inactive
CCC[C@H](N[C@@H](C)C(=O)N1[C@H](C(=O)O)C[C@@H]2CCCC[C@@H]21)C(=O)OCC,Potency,[1],inactive
same,Potency,[2],inactive
same,Potency,[3],inactive
same,outcome,[4],inactive
same,Potency,[5],inactive
same,Potency,[6],inactive
same,Potency,[9],inactive
same,Potency,[8],inactive
CCCN[C@H]1CCc2nc(N)sc2C1,Potency,[1],inactive
same,Potency,[2],inactive
same,Potency,[3],inactive
same,outcome,[4],inactive
same,Potency,[5],inactive
same,Potency,[6],inactive
CC(C)(C)NCC(O)c1cc(O)cc(O)c1 (stereo not given),Potency,[2],inactive
same,Potency,[3],inactive
same,outcome,[4],inactive
same,outcome,[10],inactive
same,Potency,[5],inactive
same,Potency,[6],inactive
COC(=O)[C@H]1[C@H]2C[C@@H]3c4[nH]c5cc(OC)ccc5c4CCN3C[C@H]2C[C@@H](OC(=O)c2cc(OC)c(OC)c(OC)c2)[C@@H]1OC,Potency,[1],inactive
same,Potency,[2],inactive
same,Potency,[3],inactive
same,outcome,[4],inactive
same,Potency,[5],inactive
same,Potency,[6],inactive
same,Potency,[7],inactive
same,Potency,[9],inactive
O=C1Nc2ccccc2C1(c1ccc(O)cc1)c1ccc(O)cc1,Potency,[1],inactive
same,Potency,[2],inactive
same,Potency,[3],inactive
same,outcome,[4],inactive
same,Potency,[5],inactive
same,Potency,[6],inactive
same,Potency,[7],inactive
CC(=O)Nc1ccc(C(=O)CCl)cc1,Potency,[1],inactive
same,Potency,[2],inactive
same,Potency,[3],inactive
same,outcome,[4],inactive
same,Potency,[5],inactive
same,Potency,[6],inactive
same,Potency,[7],inactive
same,Potency,[9],inactive
same,Potency,[8],inactive
O=C(O[C@@H]1Cc2c(O)cc(O)cc2O[C@@H]1c1cc(O)c(O)c(O)c1)c1cc(O)c(O)c(O)c1,Potency,[2],inactive
same,Potency,[3],inactive
same,outcome,[4],inactive
same,outcome,[10],inactive
same,Potency,[5],inactive
same,Potency,[6],inactive
same,Potency,[9],inactive
same,Potency,[8],inactive
NC(N)=NC(=O)Cc1c(Cl)cccc1Cl,Potency,[2],inactive
same,Potency,[3],inactive
same,outcome,[4],inactive
same,outcome,[10],inactive
same,Potency,[5],inactive
same,Potency,[6],inactive
same,Potency,[7],inactive
same,Potency,[9],inactive
CCC(C)(Oc1ccc(C2(c3ccc(OC(C)(CC)C(=O)O)cc3)CCCCC2)cc1)C(=O)O (stereo not given),Potency,[2],inactive
same,Potency,[3],inactive
same,outcome,[4],inactive
same,outcome,[10],inactive
same,Potency,[5],inactive
same,Potency,[6],inactive
same,Potency,[7],inactive
same,Potency,[9],inactive
same,Potency,[8],inactive
COc1ccc(CCN(C)CCCC(C#N)(c2ccc(OC)c(OC)c2)C(C)C)cc1OC (stereo not given),Potency,[2],inactive
same,Potency,[3],inactive
same,outcome,[4],inactive
same,outcome,[10],inactive
same,Potency,[5],inactive
same,Potency,[6],inactive
same,Potency,[7],inactive
CCc1cc(C(C)(C)C)c(O)c(C(C)(C)C)c1,Potency,[2],inactive
same,Potency,[3],inactive
same,outcome,[4],inactive
same,Potency,[5],inactive
same,Potency,[6],inactive
same,Potency,[7],inactive
same,Potency,[9],inactive
same,Potency,[8],inactive
NNCCc1ccccc1,Potency,[2],inactive
same,Potency,[3],inactive
same,outcome,[4],inactive
same,outcome,[10],inactive
same,Potency,[5],inactive
same,Potency,[6],inactive
same,Potency,[7],inactive
same,Potency,[9],inactive
same,Potency,[8],inactive
O=C(Cl)c1cccc(C(=O)Cl)c1,Potency,[2],inactive
same,Potency,[3],inactive
same,outcome,[4],inactive
same,outcome,[10],inactive
same,Potency,[5],inactive
same,Potency,[6],inactive
same,Potency,[7],inactive
same,Potency,[9],inactive
same,Potency,[8],inactive
CC(C)(C)c1cc(C(C)(C)C)c(O)c(C(C)(C)C)c1,Potency,[2],inactive
same,Potency,[3],inactive
same,outcome,[4],inactive
same,Potency,[5],inactive
same,Potency,[6],inactive
same,Potency,[7],inactive
same,Potency,[9],inactive
same,Potency,[8],inactive
CC(C)C(=O)c1c(C(C)C)nn2ccccc12,Potency,[2],inactive
same,Potency,[3],inactive
same,outcome,[4],inactive
same,outcome,[10],inactive
same,Potency,[5],inactive
same,Potency,[6],inactive
COC(c1ccccc1)(c1ccccc1)[C@H](Oc1nc(C)cc(C)n1)C(=O)O,Potency,[2],inactive
same,Potency,[3],inactive
same,outcome,[4],inactive
same,outcome,[10],inactive
same,Potency,[5],inactive
same,Potency,[6],inactive
same,Potency,[7],inactive
same,Potency,[9],inactive
